Laboratory results published in PubChem BioAssay (Tox21).
Results filed as inconclusive are left out. Calls of active or inactive are those of the source. The call rests on the fitted dose curve.

Assays:
[1] = target: Acetylcholinesterase (Homo sapiens) (UniProt P22303); test: Acetylcholinesterase (AChE) small molecule antagonists: colormetric cell-based qHTS assay (AID 1347395); further: nearly all actives have a fitted effect of over 30% in size
Summary of the method: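 Neuroblastoma line SH-SY5Y supplied the enzyme; cells were preincubated with compound for 30 min at 37 C and 5% CO2. Acetylthiocholine with DTNB was then added for 90 min at 37 C, and thiocholine was measured by colour.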

[2] = target: Acetylcholinesterase (Homo sapiens) (UniProt P22303); test: Acetylcholinesterase (AChE) small molecule antagonists: enzyme-based qHTS assay (AID 1347397); details: Potency: AChE enzyme activity inhibition; outcome: AChE enzyme activity inhibition; further: nearly all actives have a fitted effect of over 55% in size
Summary of the method: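 In this quantitative HTS, compounds from the Tox21 10K collection were preincubated 30 min at ambient temperature with recombinant human AChE dispensed at 50 mU/mL. Hydrolysis of acetylthiocholine was then followed for 10 min by DTNB colour development.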

[3] = target: Acetylcholinesterase (Homo sapiens) (UniProt P22303); test: Acetylcholinesterase (AChE) small molecule antagonists: fluorescence cell-based qHTS assay (AID 1347398); details: Potency: AChE activity; outcome: AChE activity; further: nearly all actives have a fitted effect of over 50% in size
Summary of the method: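 Cells (SH-SY5Y) attached overnight, were dosed with compound or DMSO vehicle for 30 min at 37 C, and then incubated 40 min at room temperature with acetylthiocholine and Thiolite Green; green fluorescence indexed AChE activity.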

[4] = target: Acetylcholinesterase (Homo sapiens) (UniProt P22303); test: Acetylcholinesterase (AChE) small molecule antagonists: enzyme-based qHTS assay with human liver microsomes (AID 1347399); details: Potency: qHTS inhibition; outcome: qHTS inhibition; further: nearly all actives have a fitted effect of over 60% in size
Summary of the method: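 Recombinant human AChE (50 mU/mL in the enzyme mix) and human liver microsomes (0.25 mg/mL final) were preincubated with compound and NADPH (0.25 mg/mL final) for 30 min at 37 C. Acetylthiocholine/DTNB was then added; thiocholine was read colorimetrically after 10 min at room temperature.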
On the % scale 0 is the no-effect control and ±100 the full control effect.

Chain of Acetylcholinesterase (Homo sapiens) (P22303 whole entry, looked up): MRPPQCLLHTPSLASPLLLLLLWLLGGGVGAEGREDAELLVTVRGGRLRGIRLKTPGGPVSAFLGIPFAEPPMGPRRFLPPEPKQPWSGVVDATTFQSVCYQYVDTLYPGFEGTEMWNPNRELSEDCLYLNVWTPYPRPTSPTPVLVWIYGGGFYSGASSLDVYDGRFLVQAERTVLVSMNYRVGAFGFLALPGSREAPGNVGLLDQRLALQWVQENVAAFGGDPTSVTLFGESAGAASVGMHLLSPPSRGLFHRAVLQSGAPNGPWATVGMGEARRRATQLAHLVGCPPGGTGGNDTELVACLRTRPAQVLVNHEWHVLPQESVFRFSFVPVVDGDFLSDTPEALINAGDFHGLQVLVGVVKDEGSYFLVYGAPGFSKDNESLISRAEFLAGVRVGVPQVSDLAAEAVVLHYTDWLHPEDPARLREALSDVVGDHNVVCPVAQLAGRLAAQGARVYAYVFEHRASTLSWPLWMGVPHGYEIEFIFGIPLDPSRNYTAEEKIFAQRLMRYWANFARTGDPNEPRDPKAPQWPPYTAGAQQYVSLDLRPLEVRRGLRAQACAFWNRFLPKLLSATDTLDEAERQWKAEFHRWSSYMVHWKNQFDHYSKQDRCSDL

Cc1ccc(C=O)s1
inactive: Potency [1] | Potency [2] | Potency [3] | Potency [4]

O=C(Nc1ccc([N+](=O)[O-])cc1)Nc1ccc([N+](=O)[O-])cc1
inactive: Potency [1] | Potency [2] | Potency [3] | Potency [4]

CCC1Nc2cc(Cl)c(S(N)(=O)=O)cc2S(=O)(=O)N1 (centres undefined)
inactive: Potency [1] | Potency [2] | Potency [3] | Potency [4]

O=P(O)(O)Oc1ccccc1
inactive: Potency [1] | Potency [2] | Potency [3] | Potency [4]

C[Si]1(C)O[Si](C)(C)O[Si](C)(C)O1
inactive: Potency [1] | Potency [2] | Potency [3] | Potency [4]

OCCC(F)(F)C(F)(F)C(F)(F)C(F)(F)C(F)(F)C(F)(F)F
inactive: Potency [1] | Potency [2] | Potency [3] | Potency [4]

COc1ccc(C2C(=O)c3ccccc3C2=O)cc1
inactive: Potency [1] | Potency [2] | Potency [3] | Potency [4]

CC(C)c1ccccc1
inactive: Potency [1] | Potency [2] | Potency [3] | Potency [4]

O=C(CCOCCOCCOCCOCCC(=O)Nc1c(I)cc(I)c(C(=O)O)c1I)Nc1c(I)cc(I)c(C(=O)O)c1I
inactive: Potency [1] | Potency [2] | Potency [3] | Potency [4]

CC(O)C(C)O (centres undefined)
inactive: Potency [1] | Potency [2] | Potency [3] | Potency [4]

CCCCCc1ccc(O)cc1
inactive: Potency [1] | Potency [2] | Potency [3] | Potency [4]

Cc1ccc(N/N=c2\c(=O)cc/c(=N\Nc3ccc(S(=O)(=O)O)cc3)c2=O)c(C)c1
inactive: Potency [1] | Potency [2] | Potency [3] | Potency [4]

Cc1cccc([N+](=O)[O-])c1C(=O)O
inactive: Potency [1] | Potency [2] | Potency [3] | Potency [4]

O=C1C(=O)c2ccccc2C(O)=C1C1CCC(c2ccc(Cl)cc2)CC1 (centres undefined)
inactive: Potency [1] | Potency [2] | Potency [3] | Potency [4]

C[C@@]12CCC[C@H]1[C@@H]1CC[C@H]3C[C@@H](O)CC[C@]3(C)[C@H]1CC2
inactive: Potency [1] | Potency [2] | Potency [3] | Potency [4]

OCC(O)c1ccccc1 (centres undefined)
inactive: Potency [1] | Potency [2] | Potency [3] | Potency [4]

O=C1OC[C@H](Cc2cccc(O)c2)[C@H]1Cc1cccc(O)c1
inactive: Potency [1] | Potency [2] | Potency [3] | Potency [4]

C=CC(OCC)OCC
inactive: Potency [1] | Potency [2] | Potency [3] | Potency [4]

CN(Cc1ccc(C(C)(C)C)cc1)Cc1cccc2ccccc12
inactive: Potency [1] | Potency [2] | Potency [3] | Potency [4]

CC(C)[C@H]1CC[C@H](C)C[C@@H]1O
inactive: Potency [1] | Potency [2] | Potency [3] | Potency [4]

NS(=O)(=O)Cc1noc2ccccc12
inactive: Potency [1] | Potency [2] | Potency [3] | Potency [4]

NC(=O)c1ccncc1
inactive: Potency [1] | Potency [2] | Potency [3] | Potency [4]

Cc1ccc(N(CC2=NCCN2)c2cccc(O)c2)cc1
inactive: Potency [1] | Potency [2] | Potency [3] | Potency [4]

O=C(O)CNC(=O)c1ccc([N+](=O)[O-])cc1
inactive: Potency [1] | Potency [2] | Potency [3] | Potency [4]

NC(=O)c1cc[n+](CC2=C(C(=O)[O-])N3C(=O)[C@@H](NC(=O)Cc4cccs4)[C@H]3SC2)cc1
inactive: Potency [1] | Potency [2] | Potency [3] | Potency [4]

CCOc1cccc(N)c1
inactive: Potency [1] | Potency [2] | Potency [3] | Potency [4]

c1ccc2occc2c1
inactive: Potency [1] | Potency [2] | Potency [3] | Potency [4]

C=COCC1CCC(COC=C)CC1 (centres undefined)
inactive: Potency [1] | Potency [2] | Potency [3] | Potency [4]

CO[Si](CCCNCCC[Si](OC)(OC)OC)(OC)OC
inactive: Potency [1] | Potency [2] | Potency [3] | Potency [4]

BrCCCCCBr
inactive: Potency [1] | Potency [2] | Potency [3] | Potency [4]

NCc1ccccc1
inactive: Potency [1] | Potency [2] | Potency [3] | Potency [4]

O=C(O)C1CCC1
inactive: Potency [1] | Potency [2] | Potency [3] | Potency [4]

Clc1cc(Cl)c(Cl)nc1Cl
inactive: Potency [1] | Potency [2] | Potency [3] | Potency [4]

[O]=[Mo](=[O])=[O]
inactive: activity, negative = inhibition [1] 2.74% [at 23.6 µM] | activity change, negative = inhibition [2] 0.153% [at 23.6 µM] | activity change, negative = inhibition [3] 0.826% [at 23.8 µM] | activity change, negative = inhibition [4] 0.081% [at 23.6 µM]

c1ccc(CCCc2ccccn2)cc1
inactive: Potency [1] | Potency [2] | Potency [3] | Potency [4]

CC(CC1c2ccccc2CCc2ccccc21)CN(C)C (centres undefined)
inactive: Potency [1] | Potency [2] | Potency [3] | Potency [4]

CC(C)COC(=O)CC(C(=O)OCC(C)C)S(=O)(=O)O (centres undefined)
inactive: Potency [1] | Potency [2] | Potency [3] | Potency [4]

CCCCCCC(O)CO (centres undefined)
inactive: Potency [1] | Potency [2] | Potency [3] | Potency [4]

CCC(=O)C(=O)CC
inactive: Potency [1] | Potency [2] | Potency [3] | Potency [4]

CCN(CC)CCCN(c1ccccc1)C1Cc2ccccc2C1
inactive: Potency [1] | Potency [2] | Potency [3] | Potency [4]

Cc1cccc(CN2CCN(C(c3ccccc3)c3ccc(Cl)cc3)CC2)c1 (centres undefined)
inactive: Potency [1] | Potency [2] | Potency [3] | Potency [4]
